Tb PYK inh – blocks Trypanosoma brucei pyruvate kinase. Q57TT1. TbPYK enzyme, Kinase-Glo Plus ATP luminescence, 45 min. Potency, µM (doses to about 76.8 µM), for inactives: at the top dose activity, negative = inhibition, most hits filed as inhibitors. 410,000 tested, 0.12% active. AID 624173; further: on the % scale 0 is the no-effect control and ±100 the full control effect; nearly all actives have a fitted effect of over 50% in size
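ADP (130 uM final) triggers the TbPYK reaction after compound addition; incubation is 45 min at room temperature. Kinase-Glo Plus is then added and luminescence imaged. Normalized data are fitted to concentration-effect curves.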
LmPK inh – LmPK (Leishmania mexicana) enzyme inhibition; Q27686; purified LmPK, Kinase-Glo ATP luminescence, 1 h; AID 1721; Potency, µM (series often up to 57.5 µM), for inactives: at the highest dose activity change, negative = inhibition, hits mostly inhibitors; 290,000 tested, 0.37% active; further: on the % scale 0 is the no-effect control and ±100 the full control effect
Target sequence (Q27686 whole entry, looked up): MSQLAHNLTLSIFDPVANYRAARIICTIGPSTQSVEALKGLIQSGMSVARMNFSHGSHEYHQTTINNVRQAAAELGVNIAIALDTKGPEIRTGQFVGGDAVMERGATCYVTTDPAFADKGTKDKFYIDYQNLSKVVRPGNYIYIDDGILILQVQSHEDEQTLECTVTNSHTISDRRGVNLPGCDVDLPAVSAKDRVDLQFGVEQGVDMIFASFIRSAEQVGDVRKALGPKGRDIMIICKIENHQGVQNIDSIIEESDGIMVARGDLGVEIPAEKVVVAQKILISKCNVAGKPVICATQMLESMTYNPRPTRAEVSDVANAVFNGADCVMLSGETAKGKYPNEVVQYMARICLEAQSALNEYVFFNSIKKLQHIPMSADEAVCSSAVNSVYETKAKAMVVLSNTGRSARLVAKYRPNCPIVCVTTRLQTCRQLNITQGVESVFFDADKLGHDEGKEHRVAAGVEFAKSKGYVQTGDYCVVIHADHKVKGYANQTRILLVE
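0.1 nM LmPK, 0.5 mM PEP, 0.1 mM ADP; 50 mM imidazole pH 7.2, 7 mM MgCl2, 50 mM KCl; 1 h RT. Kinase-Glo luminescence readout, normalized to no-enzyme (full inhibition) and uninhibited wells.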
Giardia FBPA inh-1 – blocks Giardia fructose-bisphosphate aldolase activity. purified Giardia FBPA. Potency, µM (doses to about 59.6 µM), without a hit: top-dose activity, negative = inhibition, usual class: inhibitors. 290,000 tested, 0.71% active; further: on the % scale 0 is the no-effect control and ±100 the full control effect; nearly all actives have a fitted effect of over 55% in size
Target sequence (A8B2U2 whole entry, looked up): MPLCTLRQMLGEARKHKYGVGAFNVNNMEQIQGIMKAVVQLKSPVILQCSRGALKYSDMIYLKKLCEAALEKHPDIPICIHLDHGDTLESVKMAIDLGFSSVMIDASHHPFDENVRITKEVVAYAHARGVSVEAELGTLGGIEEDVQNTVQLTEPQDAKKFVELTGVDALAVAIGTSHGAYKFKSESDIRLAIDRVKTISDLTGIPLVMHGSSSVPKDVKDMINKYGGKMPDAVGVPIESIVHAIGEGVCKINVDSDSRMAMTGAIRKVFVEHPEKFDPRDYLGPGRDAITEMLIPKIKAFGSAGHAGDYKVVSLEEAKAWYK
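40 nM FBPA preincubated 10 min at RT with compound (up to 57.5 uM final), then substrate plus GAPDH/TPI/NAD/arsenate coupling and diaphorase/resazurin added. Fluorescence read after 20 min at RT, 525/598 nm.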
NS1 function inh – inhibitors of influenza NS1 protein function; Potency, µM (series often up to 46.1 µM), for the others: top-dose activity, positive = more growth; 270,000 tested, 0.4% active; calls by dose curve; further: actives are rising curves; nearly all actives have a fitted effect of over 50% in size
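A cell-based growth assay was used: compounds that relieve NS1-induced slow growth of budding yeast raise OD600. Assay medium was yeast nitrogen base with ammonium sulphate and -URA supplement, pH 6.0, with 2% galactose.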
Sm TGR inh – blocks Schistosoma mansoni thioredoxin glutathione reductase; purified TGR, DTNB reduction, TNB absorbance 405 nm; Potency, µM (top dose mostly 114 µM), for inactives: at the highest dose activity change, negative = inhibition, actives largely listed as inhibitors; Q962Y6; AID 485364; 360,000 tested, 3% active; further: on the % scale 0 is the no-effect control and ±100 the full control effect; nearly all actives have a fitted effect of over 60% in size
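First, TGR (20 nM dispensed) and NADPH were mixed with compound. Second, a 15 min room-temperature incubation followed. Third, further NADPH and then DTNB were added to start the reaction. Finally, TNB absorbance was monitored kinetically.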
RE007 growth inh – less growth of the S. pombe RE007 Vpr strain; S. pombe RE007 Vpr strain, BacTiter-Glo ATP luminescence, 24 h; Potency, µM (highest dose often 92.2 µM), for the others: at the highest dose activity change, negative = less growth, actives largely listed as inhibitors; 360,000 tested, 0.21% active; AID 651644; active means well fitted falling curve with a large enough effect; inconclusive means small, poorly fitted or top-dose-only effect; inactive means no such curve, though single readings can be large or run the other way; further: on the % scale 0 is the no-effect control and ±100 the full control effect; nearly all actives have a fitted effect of over 50% in size
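Fission yeast strain RE007, carrying one chromosomally integrated HIV-1 vpr copy, was seeded at OD 0.01 in PMG+AL medium with 23 nL pinned compound. After 24 h at 30 °C and 99% humidity, viability was read by BacTiter-Glo luminescence.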
Giardia growth – inhibitors of Giardia lamblia growth; 1,500 tested, 5% active; Potency, µM (highest dose often 57.5 µM), inactives show top-dose activity change, negative = inhibition, most hits filed as inhibitors; shares compounds with Giardia FBPA inh-1; Giardia lamblia trophozoite growth inhibition;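 further: trophozoites exposed to compound for 48 h at 37 °C; on the % scale 0 is the no-effect control and ±100 the full control effect; nearly all actives have a fitted effect of over 70% in size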
Mammalian tox – mammalian cytotoxicity of Giardia aldolase inhibitor hits; mammalian cell viability counter-screen, qHTS; Potency, µM (doses to about 57.5 µM), without a hit: at the highest dose viability change, negative = toxicity, usual class: inhibitors; shares compounds with Giardia FBPA inh-1; AID 2786; 1,500 tested, 4% active;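 further: Chinese hamster ovary cells used as mammalian cytotoxicity surrogate; viability measured as cellular ATP by luminescence; compound exposure lasted 48 h before reading; on the % scale 0 is the no-effect control and ±100 the full control effect; nearly all actives have a fitted effect of over 60% in size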
Giardia FBPA inh-2 – confirmation of Giardia fructose-bisphosphate aldolase inhibitors. shares compounds with Giardia FBPA inh-1. 1,500 tested, 5% active. purified Giardia aldolase enzyme activity, qHTS. AID 2787. Potency, µM (top dose mostly 57.5 µM), without a hit: top-dose activity change, negative = inhibition, most hits filed as inhibitors; further: on the % scale 0 is the no-effect control and ±100 the full control effect; nearly all actives have a fitted effect of over 45% in size
Rabbit aldolase – rabbit FBP aldolase inhibition by Giardia aldolase hits | shares compounds with Giardia FBPA inh-1 | Rabbit muscle FBPA enzyme inhibition, selectivity counter-screen | Potency, µM (top dose mostly 57.5 µM), for inactives: at the top dose activity, negative = inhibition, hits mostly inhibitors | 1,500 tested, 4% active | AID 2794; further: on the % scale 0 is the no-effect control and ±100 the full control effect; nearly all actives have a fitted effect of over 60% in size
GAPDH coupling – counter-screen for Giardia aldolase inhibitors: GAPDH coupling enzyme. shares compounds with Giardia FBPA inh-1. GAPDH coupling enzyme counterscreen, biochemical, qHTS. Potency, µM (top dose mostly 57.5 µM), for inactives: top-dose activity change, negative = inhibition, hits mostly inhibitors. 1,500 tested, 6% active; further: on the % scale 0 is the no-effect control and ±100 the full control effect; nearly all actives have a fitted effect of over 55% in size
Numbers without * were called inactive; ? = inconclusive; · = no result given; [ ] = another dose, or the depositor's remark. In the library only some 3.5% were active in any assay of this set; here they are far more common. Unless noted, the call rests on the fitted dose curve; in most records, active means well fitted curve in the direction sought with a large enough effect; inconclusive means small, poorly fitted or top-dose-only effect, or another doubt; inactive means no such curve, though single readings can be large; an effect the other way counts as inactive or inconclusive. Potency means the concentration at half of the fitted maximal effect.

SMILES	Tb PYK inh	LmPK inh	Giardia FBPA inh-1	NS1 function inh	Sm TGR inh	RE007 growth inh	Giardia growth	Mammalian tox	Giardia FBPA inh-2	Rabbit aldolase	GAPDH coupling
Cc1ccc(S(=O)(=O)C(NC(=O)c2ccccc2)=C(Cl)Cl)cc1	-8.3%	·	·	·	·	10.9%	·	·	·	·	·
Oc1ccc(F)c2cccnc12	?	-0.5%	?	-2.0%	11.5%	1.1%	·	·	·	·	·
CCc1ccc(Cc2cnc(NC(=O)C3=NCCN3)s2)cc1	5.2%	-1.1%	14.1µM*	·	-1.9%	-27.8%	?	-2.9%	9.9%	12.6%	2.1%
COc1cccc(/C=N/Nc2ncnc(Cl)c2N)c1O	-7.5%	-1.6%	?	-28.2%	-17.9%	13.3%	·	·	·	·	·
CC(C)c1c(O)c(-c2cc3c(c(C(C)C)c2O)CCC2C(C)(C)CCC[C@@]32C)cc2c1CCC1C(C)(C)CCC[C@@]21C (stereo partly drawn)	·	·	10.0%	·	·	·	·	·	·	·	·
Cc1cnn(-c2cc(N/N=C/c3ccc(F)cc3)ncn2)c1	5.8%	2.0%	3.5%	-4.4%	15.8%	-14.7%	·	·	·	·	·
C#CCOCCOCCOCCNc1nc(N2CCN(C(=O)[C@H](CCCCN)n3cc([C@@H](N)[C@H](C)CC)nn3)CC2)nc(N2CCN(C(=O)[C@H](CCCCN)n3cc([C@@H](N)CC(N)=O)nn3)CC2)n1	-2.4%	·	·	·	·	-1.0%	·	·	·	·	·
CN(C)CCCNS(=O)(=O)c1ccc(N2CCN(Cc3ccc4c(c3)OCO4)CC2)c([N+](=O)[O-])c1	5.6%	-2.4%	14.1µM*	2.8%	-17.1%	-7.1%	-16.8%	-0.3%	-7.5%	-1.0%	14.2%
CCOc1ccc(NC(=O)Cn2nc(SC)c(S(=O)(=O)c3ccccc3)c2N)cc1	-3.3%	·	·	·	2.9%	·	·	·	·	·	·
COC/C=C/C1=CC2=CC(=O)C(C)(OC(=O)c3cnc4ccccc4n3)C(=O)C2=CN1CCN1CCOCC1 (stereo not drawn)	-9.4%	-5.0%[11.5 µM]	15.8µM*	-1.1%	14.1µM*	-7.9%	-19.0%	-5.4%	?	?	?
CCCn1c(-c2ccc(S(=O)(=O)N3CCOCC3)cc2)csc1=Nc1ccc(OCC)cc1	-0.5%	·	·	·	11.8%	·	·	·	·	·	·
Cn1c2ccccc2c2cc(/C=N/NC(=O)c3cc(O)ccc3O)ccc21	-13.4%	0.1%	25.1µM*	9.7%	?	-12.8%	-10.0%	0.6%	?	-6.8%	-29.3%
COc1cc(NC(=O)CSc2nc3ncnc(N)c3[nH]2)c(C(=O)O)cc1OC	8.1%	1.5%	11.2µM*	-3.8%	-15.0%	-12.3%	5.6%	-13.6%	-1.6%	2.3%	2.3%
CCN(C(=O)Cn1c(=O)oc2cc(Cl)ccc21)c1cccc(C(F)(F)F)c1	4.0%	·	·	·	6.6%	·	·	·	·	·	·
C=CCn1c(-c2ccoc2)n[nH]c1=S	?	-23.2%	2.51µM*	2.5%	-25.8%	9.5%	?	-3.9%	-1.0%	4.3%	-0.1%
COc1ccc(C2CC(=O)N3CN(c4ccccc4F)CSC3=C2C#N)cc1OC (stereo not drawn)	3.16µM*	5.8%	2.81µM*	-39.7%	?	-2.1%	?	4.7%	?	31.6µM*	?
CC(C)c1ccc(/C=N/N2CCCCC2)cc1	-14.1%	0.0%	14.1µM*	·	4.6%	9.8%	-15.1%[10.4 µM]	-1.0%	-7.6%	-5.5%	-6.0%
COc1ccc2c(Sc3ccc(C)cc3)c(C(=O)NCC(C)c3ccccc3)[nH]c2c1 (stereo not drawn)	2.9%	·	·	·	8.4%	·	·	·	·	·	·
CCc1cccc(C)c1NC(=S)N(CCCN1CCOCC1)Cc1cccnc1	-1.1%	0.1%	15.8µM*	·	16.3%	-5.7%	-1.7%	7.8%	6.2%	13.1%	10.0%
O=C1NC(=O)N(CCc2ccc(F)cc2)C(=O)/C1=C\C=C\c1ccccc1	4.1%	-1.0%	1.0%	·	?	-2.3%	·	·	·	·	·
COCCn1c(C)c(C)c2c(NCCc3ccccc3)ncnc21	25.3%	2.1%	28.2µM*	-7.3%	-12.5%	-2.6%	-28.5%	?	1.4%	1.4%	12.4%
CCCNCCC(c1ccco1)c1ccccc1OC (stereo not drawn)	2.1%	2.4%	-13.9%	26.6%	-8.3%	-7.6%	·	·	·	·	·
CCC1(C)Cc2nc(Cl)c(C#N)cc2CO1 (stereo not drawn)	3.2%	2.1%	4.5%	1.4%	?	2.4%	·	·	·	·	·
CCS(=O)(=O)N1CCN(Cc2ccncc2)CC1	-7.8%	-2.6%	14.1µM*	4.5%	5.4%	-7.4%	13.7%	11.6%	7.5%	3.9%	17.3%
CCOC(=O)CSc1nc2cc3c(cc2c(=O)n1CCCC(=O)NCCc1ccc(OC)c(OC)c1)OCO3	7.5%	·	·	·	4.8%	·	·	·	·	·	·
Cc1ccc(NC(=O)CN2CCN(C)CC2)cc1Br	-2.3%	-3.7%	15.8µM*	2.8%	2.2%	2.1%	?	1.5%	0.3%	3.1%	4.6%
COc1ccc(C2CC(=O)c3cc(-c4nc(-c5cccc(Cl)c5)cs4)c(=O)[nH]c3C2)cc1OC (stereo not drawn)	2.0%	·	·	·	5.0%	·	·	·	·	·	·
O=C(Nc1ccc(Cl)cc1)NC1CCCCC1Cc1ccco1 (stereo not drawn)	-5.9%	3.1%	0.2%	-128.2%	-13.5%	6.3%	·	·	·	·	·
